Sampled rows, rich in hits. Any-hit rate of the full collection: about 3.5%.
BoNT-F LC inh: BoNT/F light chain protease inhibitors, primary screen, biochemical, flow cytometry, MLPCN library | inhibition, % at 10 µM | AID 588497, 2011 | actives 0.22% (n = 360,000) | Multiplex microsphere protease cleavage assay; in the data active means inhibition above about 35%, passing the limit was not always enough; inconclusive means no clear call, values can overlap the other calls; further: plate controls were buffer without enzyme for full effect and enzyme alone for no effect
Bead autofluor: flagged as autofluorescent in microsphere protease counterscreen | compound autofluorescence counterscreen, microsphere flow cytometry; stronger effect = higher value | fluorescence intensity (no concentration beside the values) | actives 3.1% (n = 360,000) | AID 624483; in the data active means fluorescence intensity above about 16000; inconclusive means no clear call, values can overlap the other calls
BoNT-A LC inh2: BoNT/A light chain protease inhibitors, primary screen, biochemical, flow cytometry, MLPCN library; Botulinum neurotoxin type A light chain protease (Clostridium botulinum A str. ATCC 3502); multiplex microsphere protease substrate cleavage; inhibition, % at 10 µM; actives 0.17% (n = 360,000); AID 588499, 2011; further: plate controls were buffer without enzyme for full effect and enzyme alone for no effect
Anthrax LF prot: Bacillus anthracis LF protease inhibitors, primary screen, biochemical, multiplex microsphere, MLPCN library. Lethal factor (Bacillus anthracis), P15917. multiplex microsphere protease cleavage assay. inhibition, % at 10 µM. actives 0.12% (n = 360,000); further: plate controls were buffer without enzyme for full effect and enzyme alone for no effect
Numbers without * were called inactive; ? = inconclusive. Unless noted, no stated cut-off is given here; in the data, active means inhibition above about 30%; inconclusive means no clear call, values can overlap the other calls; inactive means below that.

SMILES	BoNT-F LC inh	Bead autofluor	BoNT-A LC inh2	Anthrax LF prot
C=CCNC(=O)c1ccc(N(C)S(=O)(=O)c2ccc(OC)cc2)cc1	-3.8	16765*	-1.5	-0.4
CCN1/C(=C/c2ccc3cc(C)cc(C)c3[n+]2CC)Sc2cc(C)ccc21	-96.6	8167	27.3	-89.3
Cc1ccc(S(=O)(=O)N(C)c2ccc(C(=O)NCCc3ccccc3)cc2)cc1	8.9	4904	2.5	-0.4
C[C@H](CO)N1C[C@H](C)[C@@H](CN(C)S(=O)(=O)c2ccc(F)cc2)Oc2ccc(NC(=O)C3CCCCC3)cc2C1=O	0.2	3782	-0.3	4.0
CCC(=O)Nc1ccc2nc(SCC(=O)N3CCCC3)sc2c1	1.5	20940*	3.6	-18.3
CCn1c(COc2cccc(OC)c2)nnc1SCC(=O)Nc1ccccc1C(=O)OC	5.6	19252*	?	0.7

Compound activity as filed in PubChem.
